The results in this text go back to PubChem BioAssay (EPA / NIEHS).

Records with an inconclusive call do not appear. Activity calls are given as the source filed them. The calls were made as follows, unless noted: active = hit-call score of the fitted dose curve at least 0.9, where 1 is the maximum; inactive = score below 0.9.

The nature of assay [1]: ATG_AP_2_CIS: Attagene CIS-FACTORIAL HepG2 Assay for human Activator Protein 2 (AP-2) (AID 2282932). The settings on record: HepG2 AP-2 cis-reporter, Attagene transcription factor profiling; actives raise or lower the signal. In short, it runs like this: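 Transiently transfected HepG2 cells are exposed to chemical for 24 h. Reporter transcripts are then measured as fluorescence following RT-PCR and capillary separation, and gain- or loss-of-signal is fitted relative to DMSO.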

For assay [2], the target named is Transcription factor E2F1 (Homo sapiens) (UniProt Q01094). The experiment in a line: ATG_E2F_CIS: Attagene CIS-FACTORIAL HepG2 Assay for human E2F Transcription Factor 1 (AID 2282935). The settings on record: HepG2 Attagene cis-reporter, E2F reporter RNA transcripts; actives raise or lower the signal. The essentials: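 Fluorescent RT-PCR products, digested with HpaI for 2 h at 37 C, are separated by capillary electrophoresis. Source RNA comes from transfected HepG2 cultures treated for 24 h.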
Transcription factor E2F1 (Homo sapiens), sequence (Q01094 whole entry, looked up): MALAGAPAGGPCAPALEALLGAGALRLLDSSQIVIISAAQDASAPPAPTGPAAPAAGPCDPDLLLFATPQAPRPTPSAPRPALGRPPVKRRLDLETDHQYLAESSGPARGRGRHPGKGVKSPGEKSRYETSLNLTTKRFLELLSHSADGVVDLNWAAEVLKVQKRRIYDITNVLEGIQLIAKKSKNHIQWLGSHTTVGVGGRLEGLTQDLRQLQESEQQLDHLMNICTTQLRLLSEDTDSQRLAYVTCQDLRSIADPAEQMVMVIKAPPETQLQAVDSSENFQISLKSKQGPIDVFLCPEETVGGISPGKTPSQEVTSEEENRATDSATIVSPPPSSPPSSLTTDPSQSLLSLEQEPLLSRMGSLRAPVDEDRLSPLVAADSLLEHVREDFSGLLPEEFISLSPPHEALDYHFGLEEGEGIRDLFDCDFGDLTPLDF

The nature of assay [3]: ATG_M_61_CIS: Attagene CIS-FACTORIAL HepG2 Assay for M61 Transcription Factor (Internal Marker) (AID 2282937). Conditions: HepG2 Attagene CIS-FACTORIAL M61 internal marker reporter; actives raise or lower the signal. In short, it runs like this:
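Using transiently transfected HepG2 liver cells, reporter transcript levels were assessed 24 h post-dosing by RT-PCR and capillary electrophoresis. Changes in either direction were fitted relative to DMSO controls.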

A short description of assay [4]: ATG_EGR_CIS: Attagene CIS-FACTORIAL HepG2 Assay for human Early Growth Response 1 (EGR1) (AID 2282938). Conditions: HepG2 Attagene CIS-FACTORIAL EGR reporter mRNA; actives raise or lower the signal. In short, it runs like this: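 Fluorescent capillary-electrophoresis signal of reporter cDNA fragments serves as read-out. HepG2 cells bear transiently transfected cis-promoter reporter units and are exposed 24 h; gain- or loss-of-signal is fitted against DMSO.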

A short description of assay [5]: ATG_Ets_CIS: Attagene CIS-FACTORIAL HepG2 Assay for human Erythroblast Transformation Specific (ETS) (AID 2282941). The settings on record: HepG2 ETS cis-reporter transcription, actives raise or lower the signal. The essentials: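 Multiplexed reporter transcript profiling: HepG2, 24 h treatment, total RNA to cDNA, PCR, 6-FAM labelling, HpaI cut, capillary electrophoresis. Gain- or loss-of-signal fitted against DMSO.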

Assay [6] has as its target Hepatocyte nuclear factor 3-beta (Homo sapiens) (UniProt Q9Y261). The experiment in a line: ATG_FoxA2_CIS: Attagene CIS-FACTORIAL HepG2 Assay for human Forkhead box A2 (FOXA2) (AID 2282942). Conditions: HepG2 cis-reporter transcription factor activity, 24 h; actives raise or lower the signal. The essentials: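 Fluorescence signal of reporter cDNA fragments, separated by capillary electrophoresis, reflects endogenous transcription factor activity in transfected HepG2 after 24 h. Both increases and decreases fitted against DMSO.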

Assay [7] in a line: ATG_FoxO_CIS: Attagene CIS-FACTORIAL HepG2 Assay for human Forkhead box O (FoxO) (AID 2282943). Conditions: HepG2 Attagene cis-reporter, FoxO element, mRNA; actives raise or lower the signal. The essentials:
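Endogenous transcription factor activity read from multiplexed cis-promoter reporter transcripts in transiently transfected HepG2, 24 h after dosing. Reporter RNA measured via RT-PCR plus capillary electrophoresis of FAM-labeled products; gain or loss relative to DMSO.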

Assay [8] concerns the target Hypoxia-inducible factor 1-alpha (Homo sapiens) (UniProt Q16665). The experiment in a line: ATG_HIF1a_CIS: Attagene CIS-FACTORIAL HepG2 Assay for human Hypoxia Inducible Factor 1 (HIF1A) (AID 2282951). Conditions: HepG2 Attagene cis-factorial HIF1a reporter transcription; actives raise or lower the signal. The essentials:
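Endogenous-TF cis reporter readout, human HepG2 cells, 24 h incubation; mRNA detected via RT-PCR and capillary electrophoresis fluorescence; DMSO-normalised bidirectional fitting.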

The nature of assay [9]: ATG_RORE_CIS: Attagene CIS-FACTORIAL HepG2 Assay for human RAR-related Orphan Receptor Element (RORE) (AID 2282959). The settings on record: HepG2 Attagene cis-factorial RORE reporter, mRNA; actives raise or lower the signal. The essentials: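 Measured here: transcript induction of a cis-regulated reporter in HepG2 cells transiently transfected via FuGene 6. After 24 h, RNA was processed by RT-PCR and fluorescent capillary electrophoresis; DMSO defined baseline activity.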

A short description of assay [10]: ATG_TGFb_CIS: Attagene CIS-FACTORIAL HepG2 Assay for human Transforming Growth Factor (TGF) (AID 2282967). The settings on record: HepG2 Attagene CIS TGFb reporter, mRNA transcription; actives raise or lower the signal. In short, it runs like this:
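Readout: fluorescently labeled reporter cDNA fragments resolved by capillary electrophoresis after RT-PCR. Transfected HepG2 cells dosed for 24 h; endogenous TF activity at TGFB1-linked cis element; gain or loss fitted relative to DMSO.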

Assay [11] can be described thus: ATG_VDRE_CIS: Attagene CIS-FACTORIAL HepG2 Assay for human Vitamin D Receptor Element (VDRE) (AID 2282968). Conditions: HepG2 VDRE cis-reporter transcription, actives raise or lower the signal. The essentials: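 Measures endogenous factor activity through cis-element-driven reporter transcripts in transiently transfected HepG2. Cells are treated 24 h; reporter mRNA is quantified by RT-PCR and capillary electrophoresis; fitting is bidirectional.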

The target in assay [12] is Transcriptional activator Myb (Homo sapiens) (UniProt P10242). The experiment in a line: ATG_Myb_CIS: Attagene CIS-FACTORIAL HepG2 Assay for human Myeloblastosis (Myb) Proto-Oncogene Transcription Factor (AID 2282986). Conditions: HepG2 Attagene CIS-FACTORIAL Myb reporter transcription; actives raise or lower the signal. In short, it runs like this: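 Multiplexed cis-reporter system in HepG2: transient transfection, 24 h treatment, mRNA readout by RT-PCR and capillary electrophoresis. Both increases and decreases are scored versus DMSO negative control.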
Transcriptional activator Myb (Homo sapiens), sequence (P10242 whole entry, looked up): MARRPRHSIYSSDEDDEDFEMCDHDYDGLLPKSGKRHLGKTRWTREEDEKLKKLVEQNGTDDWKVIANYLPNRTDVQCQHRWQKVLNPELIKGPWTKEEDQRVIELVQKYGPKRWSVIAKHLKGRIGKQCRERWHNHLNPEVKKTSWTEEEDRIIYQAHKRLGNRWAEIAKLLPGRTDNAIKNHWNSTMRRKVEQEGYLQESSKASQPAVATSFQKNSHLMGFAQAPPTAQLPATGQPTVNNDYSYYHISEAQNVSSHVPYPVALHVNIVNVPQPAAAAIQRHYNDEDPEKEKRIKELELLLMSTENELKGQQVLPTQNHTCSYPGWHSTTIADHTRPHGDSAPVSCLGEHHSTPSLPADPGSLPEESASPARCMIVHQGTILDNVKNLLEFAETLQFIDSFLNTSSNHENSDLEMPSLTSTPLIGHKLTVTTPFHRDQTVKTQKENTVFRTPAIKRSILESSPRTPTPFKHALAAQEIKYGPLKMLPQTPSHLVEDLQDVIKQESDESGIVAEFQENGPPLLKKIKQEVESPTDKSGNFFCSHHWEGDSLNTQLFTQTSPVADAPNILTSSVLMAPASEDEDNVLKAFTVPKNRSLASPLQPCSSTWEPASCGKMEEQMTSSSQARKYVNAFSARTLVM

Assay [13] addresses Nuclear respiratory factor 1 (Homo sapiens) (UniProt Q16656). The experiment in a line: ATG_NRF1_CIS: Attagene CIS-FACTORIAL HepG2 Assay for human Nuclear Respiratory Factor 1 (NRF1) Orphan Gene (AID 2282987). The settings on record: HepG2 NRF1 cis-element reporter, Attagene multiplex; actives raise or lower the signal. The essentials:
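Endogenous factor activity was captured via cis-element-driven reporter transcripts in HepG2 cells. Following 24 h chemical treatment, transcripts were quantified by RT-PCR and capillary electrophoresis.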

A short description of assay [14]: ATG_NFI_CIS: Attagene CIS-FACTORIAL HepG2 Assay for human Nuclear Factor I (NFI) (AID 2282989). The settings on record: HepG2 cis-regulatory reporter, NFI response element transcription; actives raise or lower the signal. The essentials: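 Read-out: reporter mRNA via RT-PCR plus capillary electrophoresis with fluorescence detection. Transiently transfected HepG2 (endogenous TF activity on cis promoters), 24 h compound exposure; gain or loss of signal fitted against DMSO.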

Assay [15] has as its target Myc proto-oncogene protein (Homo sapiens) (UniProt P01106). Put plainly: ATG_Myc_CIS: Attagene CIS-FACTORIAL HepG2 Assay for human Myelocytomatosis (Myc) Proto-Oncogene Transcription Factor (AID 2282990). Conditions: HepG2, Attagene cis-reporter transcription factor activity; actives raise or lower the signal. The essentials: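 After 24 h chemical treatment of HepG2 cells carrying multiplexed cis-regulated reporter constructs, reporter transcripts quantified by RT-PCR and capillary electrophoresis of fluorescent fragments. Gain or loss fitted against DMSO baseline.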

Assay [16] addresses Cellular tumor antigen p53 (Homo sapiens) (UniProt P04637). The experiment in a line: ATG_p53_CIS: Attagene CIS-FACTORIAL HepG2 Assay for human p53 Transcription Factor (AID 2282994). Conditions: HepG2 p53 cis-element reporter, Attagene mRNA; actives raise or lower the signal. In short, it runs like this:
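Transiently transfected HepG2 (multiple cis reporter transcription units); exposure 24 h; reporter RNA via RT-PCR, 6-FAM extension, 2 h HpaI digest at 37 C, CE detection; DMSO baseline.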

Assay [17] is described as follows: ATG_XTT_Cytotoxicity: Cytotoxicity Assessment in the Attagene TRANS-FACTORIAL HepG2 Assay (AID 2283584; active = hit-call score of the fitted dose curve at least 0.9, where 1 is the maximum). In short, it runs like this: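 HepG2 cells transiently transfected with GAL4-UAS multiple reporter units, dosed 24 h; cytotoxicity read by XTT as loss of signal versus DMSO baseline.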
In assay [18] the target is Cellular tumor antigen p53 (Homo sapiens) (UniProt P04637). The experiment in a line: TOX21_p53_BLA_p2_ratio: Tox21 HCT-116 p53 Agonism Beta-lactamase Assay, Ratio, Phase 2 (AID 2283592; active = hit-call score of the fitted dose curve at least 0.9, where 1 is the maximum). The essentials: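 First, HCT116 reporter cells settle for 5 h at 37C. Next, DMSO compound solutions are pinned in (217-fold dilution) and left 16 h. Finally, CCF4-AM substrate is loaded 2 h at room temperature and the 460/530 nm ratio read.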
Cellular tumor antigen p53 (Homo sapiens), sequence (P04637 whole entry, looked up): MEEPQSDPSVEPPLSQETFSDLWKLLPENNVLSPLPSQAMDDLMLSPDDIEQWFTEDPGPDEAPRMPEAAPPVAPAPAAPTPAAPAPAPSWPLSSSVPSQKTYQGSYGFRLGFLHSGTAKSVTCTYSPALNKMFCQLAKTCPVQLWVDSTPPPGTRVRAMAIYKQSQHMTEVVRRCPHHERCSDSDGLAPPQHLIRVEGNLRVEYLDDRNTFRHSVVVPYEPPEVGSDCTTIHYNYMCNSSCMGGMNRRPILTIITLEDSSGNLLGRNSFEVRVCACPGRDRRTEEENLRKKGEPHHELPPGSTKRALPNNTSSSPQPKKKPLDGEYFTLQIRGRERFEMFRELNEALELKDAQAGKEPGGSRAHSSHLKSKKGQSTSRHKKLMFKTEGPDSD

For assay [19], the target named is X-box-binding protein 1 (Homo sapiens) (UniProt P17861). The experiment in a line: ATG_Xbp1_CIS: Attagene CIS-FACTORIAL HepG2 Assay for human X-box Binding Protein 1 (XBP1) (AID 2282972). The settings on record: HepG2 XBP1 cis-element reporter, Attagene multiplex; actives raise or lower the signal. In short, it runs like this: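 Human hepatoma HepG2, cis-element reporter system, 24 h treatment; mRNA quantified by RT-PCR/CE fluorescence; fit relative to DMSO.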
X-box-binding protein 1 (Homo sapiens), sequence (P17861 whole entry, looked up): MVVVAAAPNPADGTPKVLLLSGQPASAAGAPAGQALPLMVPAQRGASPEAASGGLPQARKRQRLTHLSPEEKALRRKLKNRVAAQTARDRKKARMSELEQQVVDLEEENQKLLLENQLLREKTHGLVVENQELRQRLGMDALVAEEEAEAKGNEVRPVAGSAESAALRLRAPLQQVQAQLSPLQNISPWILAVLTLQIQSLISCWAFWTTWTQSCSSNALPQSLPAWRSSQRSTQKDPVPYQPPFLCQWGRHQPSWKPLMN

Assay [20] addresses Nuclear receptor subfamily 1 group I member 2 (Homo sapiens) (UniProt O75469). Put plainly: ATG_PXR_TRANS: Attagene TRANS-FACTORIAL HepG2 Assay for human Pregnane X Receptor (PXR) (AID 2283008; active = hit-call score of the fitted dose curve at least 0.9, where 1 is the maximum). In short, it runs like this: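 Transient HepG2 transfectants carrying multiplexed reporter transcription units; PXR activity read through a Gal4 chimera. 24 h exposure. RT-PCR/CE fluorescence; upward curve fit referenced to DMSO.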

Nuclear receptor subfamily 1 group I member 2 (Homo sapiens), sequence (O75469 whole entry, looked up, the tested form may be a part): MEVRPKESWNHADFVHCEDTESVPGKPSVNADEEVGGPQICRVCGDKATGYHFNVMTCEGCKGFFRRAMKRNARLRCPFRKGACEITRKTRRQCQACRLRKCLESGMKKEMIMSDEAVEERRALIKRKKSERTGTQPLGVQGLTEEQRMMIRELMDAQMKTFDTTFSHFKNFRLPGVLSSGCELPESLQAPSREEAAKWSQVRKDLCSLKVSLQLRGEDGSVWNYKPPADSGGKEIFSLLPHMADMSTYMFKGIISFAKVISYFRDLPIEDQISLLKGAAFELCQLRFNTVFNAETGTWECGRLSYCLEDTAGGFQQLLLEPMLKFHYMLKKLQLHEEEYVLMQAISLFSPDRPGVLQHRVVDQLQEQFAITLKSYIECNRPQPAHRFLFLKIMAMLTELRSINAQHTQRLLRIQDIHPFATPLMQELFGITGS
Nuclear respiratory factor 1 (Homo sapiens), sequence (Q16656 whole entry, looked up): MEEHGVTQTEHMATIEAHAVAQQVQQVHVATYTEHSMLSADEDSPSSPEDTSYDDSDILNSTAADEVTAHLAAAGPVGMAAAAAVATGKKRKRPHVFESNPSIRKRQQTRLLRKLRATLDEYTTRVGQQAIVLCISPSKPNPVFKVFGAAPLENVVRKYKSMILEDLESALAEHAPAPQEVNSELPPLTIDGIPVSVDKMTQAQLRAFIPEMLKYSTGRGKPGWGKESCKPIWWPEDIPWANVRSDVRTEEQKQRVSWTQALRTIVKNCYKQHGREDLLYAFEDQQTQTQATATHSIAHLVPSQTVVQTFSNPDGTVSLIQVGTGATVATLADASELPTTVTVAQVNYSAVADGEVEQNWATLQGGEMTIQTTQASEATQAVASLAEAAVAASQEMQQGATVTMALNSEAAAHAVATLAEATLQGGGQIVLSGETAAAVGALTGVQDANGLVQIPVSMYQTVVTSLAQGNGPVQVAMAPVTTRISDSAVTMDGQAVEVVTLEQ
Myc proto-oncogene protein (Homo sapiens), sequence (P01106 whole entry, looked up, the tested form may be a part): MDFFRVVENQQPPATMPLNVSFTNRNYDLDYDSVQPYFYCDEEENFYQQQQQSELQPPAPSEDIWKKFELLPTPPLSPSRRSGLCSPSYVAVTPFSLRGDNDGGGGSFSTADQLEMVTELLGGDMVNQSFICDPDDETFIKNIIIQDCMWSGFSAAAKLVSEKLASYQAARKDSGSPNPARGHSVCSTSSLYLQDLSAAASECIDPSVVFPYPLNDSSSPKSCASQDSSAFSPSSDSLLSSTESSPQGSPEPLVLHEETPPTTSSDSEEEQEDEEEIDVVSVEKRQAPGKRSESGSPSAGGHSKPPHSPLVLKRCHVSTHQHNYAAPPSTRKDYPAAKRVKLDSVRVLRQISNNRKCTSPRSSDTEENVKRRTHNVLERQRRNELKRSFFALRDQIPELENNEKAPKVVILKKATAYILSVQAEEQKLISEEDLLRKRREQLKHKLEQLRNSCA
Hypoxia-inducible factor 1-alpha (Homo sapiens), sequence (Q16665 whole entry, looked up): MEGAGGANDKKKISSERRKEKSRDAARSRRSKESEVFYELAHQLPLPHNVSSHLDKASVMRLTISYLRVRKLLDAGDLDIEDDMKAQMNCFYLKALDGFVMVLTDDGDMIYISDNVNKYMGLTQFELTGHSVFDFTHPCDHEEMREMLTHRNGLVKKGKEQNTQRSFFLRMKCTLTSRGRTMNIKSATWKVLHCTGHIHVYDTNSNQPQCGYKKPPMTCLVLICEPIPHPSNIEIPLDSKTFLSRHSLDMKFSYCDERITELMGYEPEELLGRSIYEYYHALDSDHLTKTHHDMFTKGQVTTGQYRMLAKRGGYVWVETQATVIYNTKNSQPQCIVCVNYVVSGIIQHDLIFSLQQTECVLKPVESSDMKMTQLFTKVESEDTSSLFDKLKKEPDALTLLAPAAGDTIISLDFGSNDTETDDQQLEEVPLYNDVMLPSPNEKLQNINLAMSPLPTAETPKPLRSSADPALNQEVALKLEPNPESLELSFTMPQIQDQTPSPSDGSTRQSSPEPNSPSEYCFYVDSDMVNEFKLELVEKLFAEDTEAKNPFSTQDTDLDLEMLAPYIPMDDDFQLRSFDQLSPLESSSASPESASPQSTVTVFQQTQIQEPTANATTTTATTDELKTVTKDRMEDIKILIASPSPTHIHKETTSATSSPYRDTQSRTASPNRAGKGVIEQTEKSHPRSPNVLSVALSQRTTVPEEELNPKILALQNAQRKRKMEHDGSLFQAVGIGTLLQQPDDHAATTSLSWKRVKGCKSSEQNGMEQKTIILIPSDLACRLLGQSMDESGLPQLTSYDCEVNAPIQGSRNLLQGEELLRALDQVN
Hepatocyte nuclear factor 3-beta (Homo sapiens), sequence (Q9Y261 whole entry, looked up, the tested form may be a part): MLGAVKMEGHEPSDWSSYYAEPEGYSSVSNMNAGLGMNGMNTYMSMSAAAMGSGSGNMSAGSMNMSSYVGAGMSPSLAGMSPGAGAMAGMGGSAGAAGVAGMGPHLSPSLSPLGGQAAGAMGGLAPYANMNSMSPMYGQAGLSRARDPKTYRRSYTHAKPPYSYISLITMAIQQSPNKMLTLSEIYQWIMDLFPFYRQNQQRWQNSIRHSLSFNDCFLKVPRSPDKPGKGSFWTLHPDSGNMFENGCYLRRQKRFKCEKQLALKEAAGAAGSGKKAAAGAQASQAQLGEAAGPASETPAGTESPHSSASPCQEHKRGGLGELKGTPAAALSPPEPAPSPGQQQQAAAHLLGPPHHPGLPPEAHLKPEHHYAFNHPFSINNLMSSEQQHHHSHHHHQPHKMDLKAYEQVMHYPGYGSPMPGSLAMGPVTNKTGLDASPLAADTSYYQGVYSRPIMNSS

Take `CC/C=C\CCO`: the compound was called inactive in [1], in assay [2], in [3], in [4], in assay [5] and in [6]. Besides, the compound was classed as inactive in assay [7], in assay [8], in assay [9], in assay [10], in assay [11] and in assay [12]. The compound was called inactive in assay [13], in assay [14], in [15], in [16], in assay [17] and in [18].

Take `C=CC(C)(CCC=C(C)C)OC(=O)c1ccccc1` (stereo not drawn): the result in assay [3], in [4], in assay [5], in assay [6], in [7] and in [8] was inactive. Besides, the compound was called inactive in assay [9], in assay [10], in [19], in assay [12], in assay [13] and in assay [14]. In addition, the outcome in assay [16], in [17] and in assay [18] was inactive. Besides, the concentration at half-maximal activity (AC50) in assay [15] was 131 µM (active); in assay [20], 8.68 µM (active).

On to `CC1=CCCC(C)(C)C12CCC(C)O2` (stereo not drawn), for which the compound was classed as inactive in assay [1], in assay [2], in assay [3], in assay [4], in assay [6] and in assay [7]. Besides, the compound was classed as inactive in assay [8], in assay [9], in [10], in [19], in assay [12] and in assay [13]. Besides, the outcome in assay [14], in assay [16], in assay [17] and in assay [18] was inactive. The half-maximal activity concentration (AC50) in assay [20] was 2.53 µM (active).

Regarding `c1ccc2c(c1)Oc1ccccc1S2`, the result in assay [1], in [2], in [4], in assay [5], in assay [6] and in assay [8] was inactive. In addition, the outcome in [9], in assay [10], in assay [11], in [19], in assay [12] and in assay [13] was inactive. The result in assay [16], in assay [20], in assay [17] and in [18] was inactive. The AC50 in assay [14] is 140 µM (active).

For `CC[N+](CC)(CC(=O)Nc1c(C)cccc1C)Cc1ccccc1`, the compound was classed as inactive in [1], in assay [4], in assay [5], in assay [6], in [7] and in assay [8]. Moreover, the outcome in assay [9], in assay [10], in [12], in assay [13], in assay [14] and in assay [15] was inactive. The compound was classed as inactive in [20] and in assay [17].

For the compound `CC[N+](CC)(CC(=O)Nc1c(C)cccc1C)Cc1ccccc1` (tested in a mixture with another compound), the compound was classed as inactive in assay [1], in [3], in assay [4], in [5], in [6] and in assay [8]. Moreover, the call in assay [9], in assay [10], in assay [19], in assay [12], in [13] and in [14] was inactive. In addition, the compound was classed as inactive in assay [20] and in assay [17].

On to `CC(=O)CC(=O)OC(C)(C)C`, for which the outcome in [18] was inactive.

Consider `O=C(O)/C=C/C(=O)O`, for which the call in assay [3], in assay [4], in assay [5], in assay [6], in assay [7] and in assay [8] was inactive. Further, the result in assay [9], in assay [10], in assay [11], in assay [12], in [13] and in [14] was inactive. Moreover, the outcome in assay [15], in assay [16] and in assay [17] was inactive.

What is called AC50 is the midpoint of the concentration-response curve, whichever way the signal moves.
